Each molecule was assayed on Perkinsus marinus PRA240 (assay: ATP content (proliferation) relative to DMSO control; higher = more parasite growth (less inhibition)). Conditions: 20 µM; 4 days.
Description: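 Perkinsus marinus PRA240 trophozoites (2-5x10^6 cells/ml, 100 µl, 96-well) were exposed once to MMV Malaria Box compounds at 20 µM (0.1% DMSO) in triplicate. ATP content (ATPlite bioluminescence) was read at day 4 post-exposure and normalised to DMSO + cells control wells (100% activity). Compounds were identified by joining plate and well to the Malaria Box list.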

Compound | ATP content [%]
CCOc1ccc(C2N(C)c3ccccc3N2C)cc1 | 131
CCOC(=O)c1cnc2ccc(OC)cc2c1NCc1ccccc1 | 69.3
CC(C)OCc1cc(CN2CCN(c3cccc(Cl)c3)CC2)c(O)c2ncccc12 | 12
COc1ccc(C(O)(CCC(C)C)C(CN2CCOCC2)c2ccc(Cl)cc2)cc1 (centres undefined) | 91.9
COc1cc(-c2nc(-c3ccc(Sc4ccccc4)cc3)c(-c3ccccc3)[nH]2)cc(OC)c1O | 78.3
Cc1cc(Nc2cccc(F)c2)nc(NCc2ccccc2)n1 | 94.7
Cc1ccc(F)cc1NC(=O)c1cc(Cl)ccc1Nc1ccccc1 | 113
COc1ccc(C(=O)Nc2ccc(Cl)cc2C(=O)Nc2ccncc2)cc1 | 106
O=C(Nc1ccc(Cl)cc1)N1CCN(c2ccc3nncn3n2)CC1 | 124
Cc1ccnc(NC(c2cccc(OCc3ccccc3)c2)c2ccc3cccnc3c2O)c1 (centres undefined) | 57.2
C=C(C)CCC(C)N1CCC(N2CCC(C(=O)NCCc3ccccc3)CC2)CC1 (centres undefined) | 90
O=C1c2ccccc2C2=Nc3ccccc3SC(c3cccc(F)c3)C12 (centres undefined) | 36.8
CC(=O)c1sc(NC(=O)Nc2ccc(C)cc2C)nc1C | 68.1
OC1CCCCC1C1(NC(=S)Nc2ccccc2)CCCCC1 (centres undefined) | 127
COc1ccc2nc(C)cc(Nc3ccccc3O)c2c1 | 163
Cc1ccc(C)c(-c2csc(Nc3ccc(C)c(C)c3)n2)c1 | 93.6
CCOc1cc(Br)c(C(C)NC(=O)c2cccc(OC)c2)cc1OCC (centres undefined) | 115
O=C(Nc1nc(-c2ccccn2)cs1)c1ccccc1Br | 8.72
FC(F)(F)c1cccc(Nc2nc3ccccc3nc2Nc2cccc(C(F)(F)F)c2)c1 | 155

— the supplement of paper PMC4206467
